Data from the antibiotic and cytotoxicity screens of Wong et al. (2023).
Among all 39,000 compounds or so, about 3,300 (8.5%) were called active. Many of the other results were omitted from the sample, so actives are more common in it than they were.

tested on: HepG2; test: cytotoxicity call (relative viability < 0.9); conditions: 10 µM

Compound | cytotoxicity call
COC(=O)CCCCCCC(=O)Nc1ccc(NC(=O)CCCC[P+](c2ccccc2)(c2ccccc2)c2ccccc2)cc1 | inactive
C[C@H]1CN([C@@H](C)CO)C(=O)Cc2cc(NC(=O)Cc3cn(C)c4ccccc34)ccc2O[C@@H]1CN(C)C(=O)Nc1ccc(C(F)(F)F)cc1 | inactive
CC(=O)O[C@@H]1[C@H](OC(C)=O)N(C)C(=O)N1C | inactive
C[C@@H]1CCCCO[C@@H](CN(C)S(=O)(=O)c2cn(C)cn2)[C@H](C)CN([C@@H](C)CO)C(=O)c2cc(N(C)C)ccc2O1 | inactive
C[C@@H]1CN([C@@H](C)CO)C(=O)c2cc(-c3cccnc3)cnc2O[C@@H]1CN(C)Cc1ccc(Oc2ccccc2)cc1 | inactive
COC(=O)[C@]12CCC(C)(C)C[C@H]1[C@H]1C(=O)C=C3[C@@]4(C)C=C(C#N)C(=O)C(C)(C)[C@@H]4CC[C@@]3(C)[C@]1(C)CC2 | active
CC(C)NC(=O)N(C)C[C@H]1Oc2ccc(NC(=O)Cn3cnnn3)cc2C(=O)N([C@H](C)CO)C[C@H]1C | inactive
O=C(C[C@@H]1C=C[C@H](NC(=O)C2CC2)[C@@H](CO)O1)NCCCN1CCOCC1 | inactive
C[C@@H]1CN([C@@H](C)CO)S(=O)(=O)c2ccc(-c3ccncc3)cc2O[C@@H]1CN(C)C(=O)c1cccc(F)c1 | inactive
COc1ccc(NC(=O)Nc2ccc3c(c2)C(=O)N([C@H](C)CO)C[C@H](C)[C@@H](CN(C)S(=O)(=O)c2ccc(C)cc2)OCCCC[C@@H](C)O3)cc1 | inactive
COC1CC(OC2C(C)=CCC3CC(CC4(CCC(C)C(C5CCCCC5)O4)O3)OC(=O)C3C=C(C)C(=NO)C4OCC(=CC=CC2C)C34O)OC(C)C1O (centres undefined) | active
CC(C)NC(=O)N(C)C[C@@H]1Oc2ccc(NS(=O)(=O)c3ccc(F)cc3)cc2C(=O)N([C@H](C)CO)C[C@H]1C | inactive
COc1ccc(NC(=O)N(C)C[C@H]2Oc3c(NC(=O)C4CCOCC4)cccc3C(=O)N([C@@H](C)CO)C[C@@H]2C)cc1 | inactive
C[C@H](CO)N1C[C@H](C)[C@H](CN(C)Cc2ccc(-c3ccccc3)cc2)Oc2c(NS(=O)(=O)c3ccc(F)cc3)cccc2C1=O | active
CCOC(=O)N1CCC(O)CC1 | inactive
O=C(O)CN1CCCCCC1=O | inactive
O=C(C[C@H]1C=C[C@H](NC(=O)C2CC2)[C@@H](CO)O1)NCCCN1CCOCC1 | inactive

Compound | cytotoxicity call
C[C@@H]1CCCCO[C@@H](CN(C)C(=O)Cc2ccccc2)[C@H](C)CN([C@H](C)CO)C(=O)c2cc(NC(=O)NC3CCCCC3)ccc2O1 | active
O=C1CN(S(=O)(=O)Cc2ccccc2)C[C@H]2[C@H](c3ccc(C#Cc4cccc(F)c4)cc3)[C@H](CO)N12 | active
C[C@H]1CN([C@@H](C)CO)C(=O)c2cc(N(C)C)ccc2O[C@H]1CN(C)S(=O)(=O)c1ccc(Cl)cc1 | inactive
CC1(C)CCC2(C(=O)O)CCC3(C)C(=CCC4C5(C)CCC(O)C(C)(CO)C5CCC43C)C2C1 (centres undefined) | inactive
C[C@H]1CN([C@@H](C)CO)S(=O)(=O)c2ccc(C#Cc3cccc(F)c3)cc2O[C@@H]1CN(C)S(=O)(=O)c1ccccc1F | inactive
C[C@H](O)[C@H](O)[C@@H](O)[C@@H](O)/C=N/NC(=O)c1ccccn1 | inactive
CC(=O)O[C@H]1C[C@@H]2CC[C@@H]3[C@H](CC[C@@]4(C)[C@H]3C[C@H]([N+]3(C)CCCCC3)[C@@H]4OC(C)=O)[C@@]2(C)C[C@@H]1N1CCCCC1 | inactive
Cc1noc(C)c1NC(=O)N(C)C[C@H]1Oc2ccc(NS(C)(=O)=O)cc2C(=O)N([C@H](C)CO)C[C@H]1C | inactive
O=C(CCCCCCC(=O)N/N=C/[C@@H](O)[C@H](O)[C@H](O)CO)NO | inactive
C[C@H](CO)N1C[C@H](C)[C@H](CN(C)S(=O)(=O)c2ccc(Oc3ccccc3)nc2)OCc2cnnn2CCCC1=O | inactive
CCC1OC(=O)CC(O)C(C)C(OC2OC(C)C(O)C(N(C)C)C2O)C(CCN2CC(C)CC(C)C2)CC(C)C(=O)C=CC(C)=CC1COC1OC(C)C(O)C(OC)C1OC (centres undefined) | active
CCOC(=O)C1=C(C)N[C@@]2(O)C[C@@H]1[C@H]1CO[C@@H]2O1 | inactive
C[C@H]1CN([C@@H](C)CO)S(=O)(=O)c2ccc(-c3ccncc3)cc2O[C@H]1CN(C)S(=O)(=O)c1ccccc1F | inactive
CCCNC(=O)N1C[C@@H](O)COC[C@H]2O[C@H](CC(=O)N3CCOCC3)CC[C@@H]21 | inactive
COc1ccc(NC(=O)Nc2ccc3c(c2)CC(=O)N([C@@H](C)CO)C[C@@H](C)[C@@H](CN(C)CC2CCCCC2)O3)cc1 | inactive
CCc1ccc(CCOc2ccc(CC3SC(=O)NC3=O)cc2)nc1.Cl (centres undefined) | inactive
C/C(C[P+](c1ccccc1)(c1ccccc1)c1ccccc1)=N\NC(=O)CCCCCC(=O)Nc1ccccc1O | inactive
